# Laboratory results reported in PubChem BioAssay (Tox21).
# Values joined by “and” are separate entries in the source; they are usually repeats but may differ in a detail not shown here. Equal entries are not always repeated. Results filed as inconclusive are left out. Where a call stands in place of a potency, no number is given. The source holds several records for some structures; these can differ, active in one and inactive in another. Active and inactive are the calls of the source. Unless noted, the call rests on the fitted dose curve; in most records, active means well fitted curve in the direction sought with a large enough effect in the repeat runs; inconclusive means weak or mixed curves; inactive means no such curve, though single readings can be large; an effect the other way counts as inactive or inconclusive.
# Key:
# [1] = qHTS assay to identify small molecule agonists of the vitamin D receptor (VDR) signaling pathway - cell viability counter screen (AID 743224); further: nearly all actives have a fitted effect of over 50% in size; further: potency means the concentration at half of the fitted maximal effect
# Outline: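 VDR-bla cells were preincubated 4 h at 37C/5% CO2, then exposed to compounds for 16 h. After the 2 h room-temperature bla FRET read, CellTiter-Glo was added to the same wells and luminescence read after 30 min.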
# [2] = qHTS assay to identify small molecule antagonists of the vitamin D receptor (VDR) signaling pathway - cell viability counter screen (AID 743225); further: nearly all actives have a fitted effect of over 50% in size
# Outline: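 Cytotoxicity toward the VDR-bla HEK 293T line was scored by ATP-based CellTiter-Glo luminescence, read in the wells already used for the beta-lactamase readout after 16 h compound treatment under 3 nM 1-alpha,25-dihydroxyvitamin D3 stimulation.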
# [3] = qHTS assay to identify small molecule agonists of the NFkB signaling pathway (AID 1159509; active means well fitted curve in the direction sought with a large enough effect in the signal ratio in the repeat runs, not every such curve was filed as active; the % refers to the signal ratio; further: series mostly up to about 61 µM)
# Outline: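 NFkB-bla ME-180 cells with a beta-lactamase reporter under an NF-kB response element were plated overnight, treated with compounds in DMSO for 5 hr at 37 C, then loaded with FRET substrate for 1.5 hr at room temperature.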
# [4] = qHTS assay to identify small molecule agonists of the NFkB signaling pathway - cell viability counter screen (AID 1159515; calls by dose curve; further: series mostly up to about 61 µM; nearly all actives have a fitted effect of over 55% in size)
# Outline: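 NFkB-bla ME-180 cells, 2,000/well, were plated overnight at 37 C, 5% CO2, then exposed to compounds in DMSO for 5 hr. After the bla FRET read, CellTiter-Glo was added to the same wells; luminescence was read after 30 min at room temperature.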
# [5] = qHTS assay to identify small molecule agonists of the endoplasmic reticulum stress response signaling pathway (AID 1159516; active means well fitted activation curve with a large enough effect in the signal ratio in the repeat runs, not every such curve was filed as active; the % refers to the signal ratio)
# Outline: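 CellSensor ESRE-bla HeLa cells, carrying a beta-lactamase reporter driven by the ER stress response element, were plated overnight and exposed to compounds for 5 hr at 37 C. Reporter activity was read as FRET substrate fluorescence after 2 hr at room temperature.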
# [6] = qHTS assay to identify small molecule agonists of the endoplasmic reticulum stress response signaling pathway - cell viability counter screen (AID 1159517; calls by dose curve; further: series mostly up to about 61 µM; nearly all actives have a fitted effect of over 50% in size)
# Outline: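 Luminescence readout: CellTiter-Glo, 30 min RT, same wells as the ESRE-bla reporter read. HeLa ESRE-bla, 1,500 cells/well, o/n 37 C; cpd 5 hr 37 C/5% CO2.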
# [7] = qHTS assay to identify small molecule antagonists of the retinoid-related orphan receptor gamma (ROR-gamma) signaling pathway - cell viability counter screen (AID 1159520); further: nearly all actives have a fitted effect of over 50% in size
# Outline: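 Tet-on ROR gamma CHO cells (1,000/well) were plated 4 hr, given compounds in DMSO for 2 hr at 37 C, then induced with 1 uM final doxycycline for 16 hr. Viability was read as ATP by CellTiter-Glo luminescence after 30 min.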
# [8] = qHTS assay to identify small molecule agonists of the AP-1 signaling pathway - cell viability counter screen (AID 1159525; calls by dose curve; further: nearly all actives have a fitted effect of over 55% in size)
# Outline: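 ME-180 AP-1-bla, 2500 cells/well, Opti-MEM + 0.5% dialyzed FBS; overnight 37 °C; cpd 15-pt titration, 5 h 37 °C; CellTiter-Glo 30 min RT; luminescence read; normalised to TOAB and DMSO controls.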
# [9] = qHTS assay to identify small molecule agonists of the AP-1 signaling pathway (AID 1159526; calls by dose curve)
# [10] = qHTS assay to identify small molecule agonists of the RXR signaling pathway - cell viability counter screen (AID 1159529); further: nearly all actives have a fitted effect of over 50% in size; further: potency means the concentration at half of the fitted maximal effect
# Outline: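 Tox21 10K compounds were tested for cytotoxicity against GeneBLAzer RXR-alpha HEK 293T cells grown in 2% charcoal-stripped FBS. Exposure lasted 16 hr at 37 C, 5% CO2; viability read by CellTiter-Glo luminescence.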
# [11] = qHTS assay to identify small molecule antagonists of the retinoid acid receptor (RAR) signaling pathway - cell viability counter screen (AID 1159551); further: nearly all actives have a fitted effect of over 35% in size
# Outline: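 C3RL4 cells were seeded overnight at 37 C, then treated with compounds plus 1 uM (final) retinol for 6 h at 37 C. Viability was read as ATP by CellTiter-Glo luminescence after 30 min at room temperature.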
# [12] = qHTS assay to identify small molecule antagonists of the retinoic acid receptor (RAR) signaling pathway (AID 1159552; further: nearly all actives have a fitted effect of over 50% in size)
# Outline: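 Overnight-plated C3RL4 reporter cells get compound, then retinol to 1 uM final; plates sit 6 hr at 37 C, 5% CO2. A luciferase reagent is added and light output recorded after 30 min at room temperature.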
# [13] = qHTS assay to identify small molecule agonists of the retinoic acid receptor (RAR) signaling pathway (AID 1159553)
# Outline: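 C3RL4 cells carrying a RARE luciferase reporter were plated overnight at 37 C, then exposed to compounds in DMSO for 6 hr at 37 C and 5% CO2. Luminescence was read 30 min after luciferase reagent addition at room temperature.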
# [14] = qHTS assay to identify small molecule antagonists of the estrogen related receptor (ERR) signaling pathway from Tox21 library - cell viability counter screen (AID 1224834); further: nearly all actives have a fitted effect of over 30% in size; further: potency means the concentration at half of the fitted maximal effect
# Outline: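 ERR reporter cells were plated 6 h before compound addition, then exposed to test compounds in DMSO for 17.5 h at 37 C. Viability was read as CellTiter-Fluor fluorescence after a 30-minute incubation at 37 C.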
# [15] = qHTS assay to identify small molecule agonists of the constitutive androstane receptor (CAR) signaling pathway - cell viability counter screen (AID 1224836); further: series mostly up to about 92 µM; nearly all actives have a fitted effect of over 45% in size
# Outline: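 Fluorescence from CellTiter-Fluor indicates live cells after 23 h exposure. The human hepatoma line expresses hCAR and a CYP2B6-2.2kb reporter. Incubation medium contains 0.75 uM PK11195 (final).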
# [16] = qHTS assay to identify small molecule antagonists of the constitutive androstane receptor (CAR) signaling pathway - cell viability counter screen (AID 1224837); further: series mostly up to about 92 µM; nearly all actives have a fitted effect of over 45% in size
# Outline: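 HepG2 cells stably expressing hCAR and a CYP2B6-2.2kb reporter were plated and pre-incubated 4 hr at 37 C/5% CO2, then given compounds at 15 concentrations plus 50 nM CITCO (final). After 23 hr, viability was read by CellTiter-Fluor fluorescence.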
# [17] = biological target: Nuclear receptor ROR-gamma (Homo sapiens) (UniProt P51449); test: qHTS assay to identify small molecule antagonists of the retinoid-related orphan receptor gamma (ROR-gamma) signaling pathway (AID 1159521; further: nearly all actives have a fitted effect of over 50% in size; further: potency means the concentration at half of the fitted maximal effect)
# Outline: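 Readout: ONE-Glo luciferase luminescence, 30 min at room temperature. System: Tet-on RORγ CHO, RORE-LUC. Sequence: compound 2 h, doxycycline 1 uM final, 16 h at 37 C.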
# [18] = biological target: Retinoic acid receptor RXR-alpha (Homo sapiens) (UniProt P19793); test: qHTS assay to identify small molecule agonists of the RXR signaling pathway (AID 1159527; calls by dose curve; further: nearly all actives have a fitted effect of over 35% in size; further: potency means the concentration at half of the fitted maximal effect)
# Outline: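 Reporter activation is measured as beta-lactamase activity via FRET substrate cleavage (emission 460/530 nm) in HEK 293T cells expressing an RXR-alpha-driven bla construct, following 16 hr compound exposure at 37 C.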
# [19] = biological target: Luciferin 4-monooxygenase (Photinus pyralis) (UniProt P08659); test: qHTS assay to identify small molecule inhibitors of firefly luciferase (AID 1224835); further: nearly all actives have a fitted effect of over 25% in size; further: potency means the concentration at half of the fitted maximal effect
# Outline: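 Quantitative HTS format; KM concentrations of both substrates. Purified P. pyralis FLuc activity quantified from luminescence images.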
# [20] = qHTS assay to identify small molecule antagonists of the estrogen related receptor (ERR) signaling pathway - cell viability counter screen (AID 1224818);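 further: series mostly up to about 46 µM; viability measured after 17.5 h of compound exposure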
# Outline: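 ERR reporter cells plated 6 h at 37 C/5% CO2, then compounds in DMSO pin-transferred and incubated 17.5 h at 37 C. Viability read as CellTiter-Fluor fluorescence after 30 min at 37 C.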
# Chain of Luciferin 4-monooxygenase (Photinus pyralis) (P08659 whole entry, looked up): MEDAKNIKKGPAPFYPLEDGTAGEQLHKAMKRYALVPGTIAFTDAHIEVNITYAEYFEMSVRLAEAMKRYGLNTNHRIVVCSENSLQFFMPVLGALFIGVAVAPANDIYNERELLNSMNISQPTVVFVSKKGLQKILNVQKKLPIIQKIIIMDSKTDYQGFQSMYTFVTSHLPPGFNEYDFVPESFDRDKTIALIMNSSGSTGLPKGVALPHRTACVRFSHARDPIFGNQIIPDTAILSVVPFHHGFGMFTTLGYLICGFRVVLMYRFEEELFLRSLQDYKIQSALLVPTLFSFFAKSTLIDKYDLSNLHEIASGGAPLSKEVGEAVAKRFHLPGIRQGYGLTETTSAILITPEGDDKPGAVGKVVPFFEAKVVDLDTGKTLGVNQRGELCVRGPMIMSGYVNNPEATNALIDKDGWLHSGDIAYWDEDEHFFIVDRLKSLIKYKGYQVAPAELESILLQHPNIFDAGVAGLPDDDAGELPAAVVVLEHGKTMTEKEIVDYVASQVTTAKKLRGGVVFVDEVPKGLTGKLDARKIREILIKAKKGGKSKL
# Chain of Retinoic acid receptor RXR-alpha (Homo sapiens) (P19793 whole entry, looked up): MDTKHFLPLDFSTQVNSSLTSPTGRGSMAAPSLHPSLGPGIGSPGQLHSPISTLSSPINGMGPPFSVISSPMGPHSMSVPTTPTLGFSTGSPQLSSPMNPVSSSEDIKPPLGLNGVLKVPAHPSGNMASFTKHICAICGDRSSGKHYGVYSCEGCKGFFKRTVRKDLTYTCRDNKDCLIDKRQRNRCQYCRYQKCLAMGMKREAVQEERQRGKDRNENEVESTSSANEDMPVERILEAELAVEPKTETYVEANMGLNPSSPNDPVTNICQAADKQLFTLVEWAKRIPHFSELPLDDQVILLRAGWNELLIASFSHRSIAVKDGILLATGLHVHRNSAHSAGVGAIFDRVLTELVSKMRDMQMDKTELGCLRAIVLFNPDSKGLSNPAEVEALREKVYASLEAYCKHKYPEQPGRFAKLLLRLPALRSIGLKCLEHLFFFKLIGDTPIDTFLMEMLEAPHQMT
SMILES,Potency [1],outcome [2],outcome [3],outcome [4],outcome [5],outcome [6],Potency [7],Potency [8],outcome [9],Potency [10],outcome [11],Potency [12],Potency [13],Potency [14],Potency [15],Potency [16],Potency [17],Potency [18],Potency [19],outcome [20]
OCCOCCN1CCN(C2=Nc3ccccc3Sc3ccccc32)CC1,inactive,inactive,inactive,inactive,inactive,inactive,inactive,inactive,inactive,inactive,inactive,inactive,inactive,inactive,inactive,inactive,–,–,–,–
O=S1(=O)CC=CC1,–,inactive,inactive,inactive,inactive,inactive,–,inactive,inactive,inactive,inactive,inactive,inactive,inactive,inactive,inactive,inactive,inactive,inactive,–
Cc1cccnc1,inactive,inactive,inactive,inactive,inactive,inactive,inactive,–,inactive,inactive,inactive,–,–,inactive,–,inactive,inactive,inactive,inactive,–
CC(=O)c1ccccc1,–,inactive,inactive,inactive,inactive,inactive,inactive,inactive,inactive,inactive,inactive,–,–,inactive,–,inactive,–,inactive,inactive,–
CC(C)c1ccc(S(=O)(=O)O)cc1,inactive,inactive,inactive,inactive,inactive,inactive,inactive,–,inactive,inactive,inactive,–,–,inactive,–,inactive,inactive,inactive,inactive,–
CN(C)CCC(c1ccc(Cl)cc1)c1ccccn1 (configuration not stated),inactive,inactive,inactive,inactive,inactive,inactive,inactive,inactive,–,55.1 µM (active),inactive,–,–,48.7 µM (active) and inactive,–,–,–,inactive,–,inactive
CC(O)COCC(C)O (configuration not stated),inactive,inactive,inactive,inactive,inactive,inactive,inactive,–,inactive,inactive,inactive,–,–,inactive,inactive,inactive,inactive,–,inactive,–
CCCCCOC(C)=O,inactive and 49 µM (active),inactive,inactive,inactive,inactive,inactive,inactive,inactive,inactive,inactive,inactive,inactive,inactive,inactive,inactive,inactive,–,0.279 µM (active),inactive,–
CCCCCCCCCCCCCCCO,inactive,inactive,inactive,inactive,inactive,inactive,inactive,–,inactive,inactive,inactive,inactive,inactive,inactive,inactive,inactive,inactive,–,inactive,–
O=c1[nH]c(=O)n([C@H]2CCCO2)cc1F,–,inactive,inactive,inactive,inactive,inactive,inactive,–,inactive,inactive,inactive,inactive,inactive,inactive,inactive,inactive,–,–,inactive,–
C#CCN(C)Cc1ccccc1,inactive,inactive,inactive,inactive,inactive,inactive,inactive,inactive,inactive,inactive,inactive,inactive,inactive,inactive,–,inactive,–,inactive,inactive,inactive
CC(=O)Nc1ccccc1,inactive,inactive,inactive,inactive,inactive,inactive,inactive,inactive,inactive,inactive,inactive,inactive,inactive,inactive,–,inactive,–,inactive,inactive,–
CC1=CC(=O)NS(=O)(=O)O1,–,inactive,inactive,inactive,inactive,inactive,inactive,–,inactive,inactive,inactive,–,–,inactive,inactive,inactive,inactive,–,–,–
CCCCOC(=O)COc1ccc(Cl)cc1Cl,inactive,inactive,inactive,inactive,inactive,inactive,–,inactive,inactive,inactive,inactive,inactive,inactive,inactive,–,inactive,19.5 µM (active) and inactive,inactive,9.05 µM (active) and 10 µM (active),–
CCCCCC(N)=O,inactive,inactive,inactive,inactive,inactive,inactive,inactive,–,inactive,inactive,inactive,–,–,inactive,–,inactive,inactive,inactive,inactive,–
CCCCC(CC)COC(=O)CS (configuration not stated),inactive,inactive,inactive,inactive,inactive,inactive,inactive,–,inactive,inactive,inactive,inactive,inactive,inactive,inactive,inactive,–,inactive,inactive,–
